The campaign covered roughly 310,000 compounds. About 14,000 (4.5%) showed an effect of 50% or more. The effect is printed as a negative number. Only a selection was taken, and strong results are over-represented in it overall.
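Further: peak tail current of the secondary pulse compared with the same well before compound.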

Chain of human ether-à-go-go-related gene (hERG) potassium channel (Q12809 whole entry, looked up): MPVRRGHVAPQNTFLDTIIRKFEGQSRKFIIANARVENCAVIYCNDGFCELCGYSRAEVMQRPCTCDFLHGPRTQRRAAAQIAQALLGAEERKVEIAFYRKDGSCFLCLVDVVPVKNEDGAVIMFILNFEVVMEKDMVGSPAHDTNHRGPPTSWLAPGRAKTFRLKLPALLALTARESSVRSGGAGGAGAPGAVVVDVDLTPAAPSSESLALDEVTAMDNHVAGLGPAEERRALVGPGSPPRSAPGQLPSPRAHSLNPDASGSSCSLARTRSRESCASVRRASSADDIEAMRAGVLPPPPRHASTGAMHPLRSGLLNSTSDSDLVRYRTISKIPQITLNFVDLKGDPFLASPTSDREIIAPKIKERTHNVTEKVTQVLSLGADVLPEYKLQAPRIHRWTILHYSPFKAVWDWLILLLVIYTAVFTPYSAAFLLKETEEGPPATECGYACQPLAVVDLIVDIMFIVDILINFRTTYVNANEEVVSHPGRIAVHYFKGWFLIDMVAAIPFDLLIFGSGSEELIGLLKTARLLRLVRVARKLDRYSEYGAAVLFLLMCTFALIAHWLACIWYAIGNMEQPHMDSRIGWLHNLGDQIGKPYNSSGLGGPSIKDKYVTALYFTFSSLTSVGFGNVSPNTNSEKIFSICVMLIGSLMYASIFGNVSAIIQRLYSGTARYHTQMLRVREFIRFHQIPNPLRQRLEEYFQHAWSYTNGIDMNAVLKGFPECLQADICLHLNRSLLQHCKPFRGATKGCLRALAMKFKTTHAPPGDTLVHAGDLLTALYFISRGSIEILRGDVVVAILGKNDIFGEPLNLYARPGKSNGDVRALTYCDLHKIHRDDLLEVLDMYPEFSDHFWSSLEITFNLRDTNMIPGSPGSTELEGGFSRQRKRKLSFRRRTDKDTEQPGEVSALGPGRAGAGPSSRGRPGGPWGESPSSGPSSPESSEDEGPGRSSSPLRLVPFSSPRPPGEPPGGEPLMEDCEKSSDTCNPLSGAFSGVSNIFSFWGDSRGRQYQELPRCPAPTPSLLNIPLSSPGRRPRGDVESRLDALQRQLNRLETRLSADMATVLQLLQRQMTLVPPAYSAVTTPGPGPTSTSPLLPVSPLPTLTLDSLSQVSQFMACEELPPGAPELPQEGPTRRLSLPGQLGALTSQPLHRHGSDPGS

The test has as its target human ether-à-go-go-related gene (hERG) potassium channel (human, UniProt Q12809). Description: primary screen, population patch clamp on CHO cells stably expressing hERG; higher = less effect of the substance.
`Cc1ccc(Nc2ncnc(N)n2)cc1`: the “hERG current change (%, negative = inhibition) at 10uM” value worked out at 9.24%.
The same measure for `Cc1ccc(-c2nc(CSCC(=O)NCc3cccnc3)c(C)o2)cc1`: -15.3%; for `CC(C)(C)S(=O)(=O)c1ccc(S(=O)(=O)C(C)(C)C)s1`: 22.8%; for `O=C1/C(=C/c2cccnc2)CC/C1=C\c1cccnc1`: -24.5%.
In the case of `Cc1ccc(NC(=O)CSc2nnc(-c3ccncc3)s2)cc1`, the “hERG current change (%, negative = inhibition) at 10uM” value is given as 5.52%.
For the molecule `COc1ccc2nc3c(c(-c4ccccc4)c2c1)CCC3`, the “hERG current change (%, negative = inhibition) at 10uM” value was -5.34%.
The same measure for `COc1ccc(C(=O)N/C(=C\c2ccc3c(c2)OCO3)C(=O)Nc2ccc(C(=O)O)cc2)cc1`: 17.8%; for `Cc1cccc(NC(=O)CSCC(=O)Nc2ccc(S(=O)(=O)N3CCOCC3)cc2)c1`: -5.21%; for `CCOC(=O)c1sc(NC(=O)CSc2nc(C)cc(C(F)(F)F)n2)c(C#N)c1C`: 4.26%.
For `O=C(CN1CCCCCC1)N/N=C/c1ccc2ccccc2c1` the value was -64.6%; for `Nc1nc(CN2CCN(C(c3ccccc3)c3ccccc3)CC2)nc(Nc2ccccc2)n1`, -18.4%.
For `CN(C)CCCN(C(=O)c1cc2ccccc2oc1=O)c1nc2ccc(F)cc2s1.Cl` the value was -68.1%.
Take `CCOc1nc(CC(C)C)c2c(c1C#N)CC(C)(C)OC2`: the “hERG current change (%, negative = inhibition) at 10uM” value is on record as 1.14%.
The same measure for `COc1cc(OC)cc(-n2nnnc2SCC(=O)Nc2nc3c(s2)CCCC3)c1`: 7.1%.
The same measure for `COc1ccc(C(=O)/C=C/c2ccc(OC)c(O)c2)c(F)c1`: -13.5%; for `O=C(CCC(=O)OCC(=O)c1ccccc1)Nc1cccc(Cl)c1`: 21.5%; for `O=C1C=C(c2ccc3c(c2)OCO3)C[C@@H](c2ccc(Cl)cc2)C1`: 5.86%.
For `CCN(CC)S(=O)(=O)c1ccc(N2CCCC2)c(NC(=O)c2ccncc2)c1` the value was -22.6%; for `Cc1ccc(C(=O)NCCCN2CCN(CCCNC(=O)c3ccc(C)cc3)CC2)cc1`, -67.5%; for `C/C(=N\NC(=O)c1ccc(F)cc1)c1ccc(N2CCOCC2)cc1`, -16.7%.
In the case of `CC(=O)Nc1ccc(NC(=O)CSc2nnc(-c3ccco3)o2)cc1`, the “hERG current change (%, negative = inhibition) at 10uM” value came out at 7.81%.
Turning to `COc1ccc(Cl)cc1NC(=O)CNCC(c1ccccc1)N(C)C.O=C(O)C(=O)O` (centres unmarked), the “hERG current change (%, negative = inhibition) at 10uM” value was -73.9%.
For `O=C(O)C(Cc1ccccc1)N1C(=O)/C(=C/c2ccccc2)SC1=S` (centres unmarked) the value was -0.221%; for `CCOC(=O)c1cc2c(ccn2-c2ccc(F)cc2)n1CC(=O)N1CCN(C(=O)c2ccco2)CC1`, -26.1%.
The same measure for `CSCC(=O)N1CCCC(N2CCN(c3cccc(C(F)(F)F)c3)CC2)C1` (centres unmarked): -48.1%; for `O=C(CCC1CC(=O)Nc2ccccc21)NCc1ccc(F)cc1` (centres unmarked): -17.6%.
For `Cc1ccc(NC(=O)NCCN2CCCCC2)cc1Cl` the value was -51.7%; for `O=C(NCCCn1ccnc1)/C(=C\c1cccs1)NC(=O)c1ccco1`, -45.1%; for `CC(NC(=O)c1ccc(S(=O)(=O)N(C)C)cc1)c1ccc(-n2ccnc2)cc1` (centres unmarked), -74%.
Turning to `O=C(NC1CCCCC1)C1CCCN(S(=O)(=O)c2cccs2)C1` (centres unmarked), the “hERG current change (%, negative = inhibition) at 10uM” value amounted to 11.3%.
For `COC(=O)c1cn(NC(=O)Cn2nc([N+](=O)[O-])c(Cl)c2C)c(=O)c2ccccc12` the value was 18.6%.
The same measure for `CCCCOc1ccc(C(O)(CCC)CCN2CCOCC2)cc1` (centres unmarked): -51.2%; for `COc1ccc(C2=NS(=O)(=O)N(C)C(C(=O)Nc3ccc(C)cc3)=C2)cc1`: -2.89%.
The same measure for `Cc1n[nH]c(=S)n(NC(=O)CC(=O)Nn2c(=S)[nH]nc(C)c2=O)c1=O`: 45.4%.
As to `c1ccc(CN=C2NN=C(c3cc4ccccc4o3)CS2)cc1`, the “hERG current change (%, negative = inhibition) at 10uM” value is recorded as -16.3%.
For `CCCn1c(N)c(C(c2ccc(C(=O)OC)cc2)N2CCN(c3ccccc3)CC2)c(=O)[nH]c1=O` (centres unmarked) the value was -9.93%.
For `COc1ccc(NS(=O)(=O)c2cccc(NC(=O)NC3CCCCC3)c2)cc1` the value was -4.21%; for `COc1ccc(OC)c(NC(=O)CN2CCN(C(=O)c3ccco3)CC2)c1`, -23.7%; for `CCn1c(CCCOc2ccc(Cl)cc2Cl)nnc1SCC(=O)Nc1cc(F)ccc1C`, -13.1%.
Regarding `CCc1c(C)nc2ncnn2c1N1CCCC(C(=O)NCc2cccs2)C1` (centres unmarked), the “hERG current change (%, negative = inhibition) at 10uM” value was -19.1%.
The same measure for `COCCCNC(=O)COc1ccc(Br)cc1Cl`: -7.88%; for `O=C(CCCc1ccccc1)Nc1ccnn1C1CCN(Cc2ccccc2)CC1`: -77.3%.
With `Br.CCCCn1c(=N)n(CC(=O)c2ccc([N+](=O)[O-])cc2)c2ccccc21`, the “hERG current change (%, negative = inhibition) at 10uM” value is given as -71.7%.
For `O=C([O-])c1ccccc1-[n+]1c(-c2ccccc2)cc(-c2ccccc2)cc1-c1ccccc1` the value was -3.82%.
For `CC(C)(C)c1[nH]nc2c1C(C1C=CCCC1)C(C#N)=C(N)O2` (centres unmarked) the value was -11%; for `O=C(c1ccc(F)cc1)n1c(=S)nc2ccccn21`, -1.25%.
The same measure for `Cc1cc(C)c2[nH]c(=O)c(CN(Cc3cccnc3)C(=S)NCCCN(C)C)cc2c1`: -35.6%; for `CN(CC(=O)NCc1ccc(F)cc1)Cc1cccc(Cl)c1`: 4.92%.
Regarding `CCOC(=O)c1c(CN2CCC(C)CC2)n(C)c2cc(Br)c(OC)cc12`, the “hERG current change (%, negative = inhibition) at 10uM” value worked out at 10.5%.
The same measure for `c1ccc(CSc2nnc(-c3ccco3)n2Cc2ccccc2)cc1`: -46%; for `COCCNC(=O)Cn1nc(-c2ccc(Cl)cc2)c2ccccc2c1=O`: 8.83%.
For `CC(C)(C)c1ccc(C(=O)NCCN2CCOCC2)cc1` the value was 1.01%.
Regarding `O=C(CSc1nnc(-c2ccncc2)n1Cc1ccco1)Nc1nccs1`, the “hERG current change (%, negative = inhibition) at 10uM” value was -27%.
For `Cc1cc(C)c(NC(=O)CSc2ccc(-c3ccccn3)nn2)c(C)c1` the value was 17.9%.
For `CCOC(=O)C1CCCN(C(=O)c2sc3nc(-c4ccccc4)cn3c2C)C1` (centres unmarked) the value was -59.8%; for `O=C(c1ccc(N2CCCCC2)c([N+](=O)[O-])c1)N1CCOCC1`, -22.6%.
The same measure for `CC(=O)c1ccc(OCC(=O)NCc2ccc(F)cc2)cc1`: -11.5%; for `Cc1cccc(NC(=O)c2cc(-c3ccc(C)s3)nc3ccccc23)n1`: 5.03%; for `CCOC(=O)C1CCN(c2ccc([N+](=O)[O-])cc2)CC1`: -68.9%.
As to `O=C(NCc1ccccn1)C1CCN(C(=O)c2cc3sccc3n2Cc2ccc(F)cc2)CC1`, the “hERG current change (%, negative = inhibition) at 10uM” value is reported as -46.5%.
The same measure for `CCOC(=O)c1cnc2c(C)cccc2c1NCCc1ccc(OC)c(OC)c1`: -66.9%; for `Cc1ccc(-n2ncc(C(=O)NCC3CCN(C4CCCC4)C3)c2C2CCN(C(=O)OC(C)(C)C)CC2)cc1` (centres unmarked): -20.4%.
For `COc1ccccc1N1CCN(C(=O)CSc2nc3ncnc(N)c3[nH]2)CC1` the value was 21.3%; for `CN(C)CCCN(C(=O)c1cc(-c2cccs2)nc2ccccc12)c1nc2ccc(F)cc2s1.Cl`, 5.59%.
With `c1ccc(CN(Cc2ccccc2)c2ncnc3c2nnn3Cc2ccccc2)cc1`, the “hERG current change (%, negative = inhibition) at 10uM” value is on record as 7.63%.
For `COc1ccc([C@H]2/C=C\CN(S(=O)(=O)c3ccc4ccccc4c3)[C@@H](C)C(=O)N2Cc2ccc(F)cc2)cc1` the value was 6.43%; for `O=C(Nc1ccc(S(=O)(=O)NCC2CCCO2)cc1)C1CC(=O)N(c2ccccc2)C1` (centres unmarked), 3.16%; for `COc1ccc(OCC(=O)Nc2ccc3c(c2)nc(CCn2ccccc2=O)n3C)cc1`, -10.8%.
Consider `COCCNC(=O)c1cn(C)c2ccc(S(=O)(=O)N(C)C3CCCCC3)cc2c1=O`, for which the “hERG current change (%, negative = inhibition) at 10uM” value is -27.7%.
For `CCOC(=O)C1=C(O)/C(=C/c2ccc(OCC(=O)Nc3ccc(C)cc3)cc2)N=C1C` the value was 10.6%.
For `COCCNCC(=O)N1CCCCCC1.O=C(O)C(=O)O` the value was -24.6%.
For `CC1=NN(C(=O)c2ccc(Cl)cc2)C(O)(c2ccccc2)C1` (centres unmarked) the value was 22%; for `CCC(C)NC(=O)CSc1nc2c(sc(=S)n2Cc2ccco2)c(=O)n1-c1ccccc1` (centres unmarked), -9.99%; for `CC1CCCCN1CCCNC(=O)c1nn(C)c2c1CS(=O)(=O)c1ccccc1-2` (centres unmarked), -8.49%.
In the case of `O=C(Cc1noc2ccccc12)NNC(=S)Nc1ccc(Cl)cc1`, the “hERG current change (%, negative = inhibition) at 10uM” value is given as 16.5%.
For `Fc1ccc(/C=N/Nc2cc(N3CCOCC3)ncn2)cc1` the value was 15.4%.
For `C/C(=N\NC(=O)CN1CCCCC1)c1cccc([N+](=O)[O-])c1` the value was -25.9%.
The same measure for `CCOC(=O)N1CCC(NC(=O)C2CCCN(Cc3nc(-c4ccc(CC)cc4)oc3C)C2)CC1` (centres unmarked): -71.5%.
Turning to `Cc1cc2c(cc1C)N(Cc1ccc(Cl)cc1)C1=NCCCN12`, the “hERG current change (%, negative = inhibition) at 10uM” value was -69.8%.
For `COCCCNc1ncnc2sc3c(c12)CCC(C)C3` (centres unmarked) the value was -24.5%; for `CCN(CC)C(=O)COc1ccc(/C(C)=N/NC(=O)c2ccccc2Br)cc1`, 8.89%; for `CC(=O)Nc1ccc2nc(CN3CCC(CO)(CCc4ccccc4)CC3)ccc2c1`, -68.2%.
For `CC1=Nc2ccccc2/C1=C/c1sc(=N)n(-c2nccs2)c1O` the value was 10.5%; for `CN(C(=O)CSc1nc2ccc(Br)cc2c(=O)n1Cc1ccco1)C1CCS(=O)(=O)C1` (centres unmarked), -79.6%.
For `Cc1ccc(-n2cc(C(=O)c3ccccc3O)cn2)cc1` the value was 19.8%.
Turning to `COc1ccc(NC(=O)CN2CCN(Cc3ccc4c(c3)OCO4)CC2)cc1OC.O=C(O)C(=O)O`, the “hERG current change (%, negative = inhibition) at 10uM” value came out at -17.4%.
Take `O=C1N/C(=N/c2ccccn2)SC1Cc1ccccc1` (centres unmarked): the “hERG current change (%, negative = inhibition) at 10uM” value is -13.7%.
The same measure for `O=C(NCc1ccccc1)c1ccc(Oc2ccc(C(=O)NCc3ccccc3)cc2)cc1`: -3.44%.
The same measure for `O=C(CCCCn1c(=O)[nH]c2ccccc2c1=O)N1CCN(c2cccc(C(F)(F)F)c2)CC1`: -56.1%; for `Cc1ccc(NC(=O)OCCNC(=O)c2ccncc2)cc1`: 8.86%; for `COC(=O)c1c(-c2c(Cl)cccc2Cl)noc1C(=O)NNC(=O)N(C)C`: 4.36%.
For `Cc1ccc(Cc2c(C)nc3nc(SCC(=O)NCCCN4CCCCCC4)nn3c2C)cc1` the value was -54.8%.

The record behind these values is article PMC4336329 (PLoS ONE, 2015).
